Data on 96 compounds can be found in PubChem BioAssay AID1063 (University of Pittsburgh Molecular Library Screening Center, 2008).

SMILES strings stand for the structures. The campaign covered roughly 200,000 compounds. About 18,000 (9%) were called active. For the sample, actives were picked, then their nearest neighbours and some compounds at random. A number with no mark means an inactive call. No stated cut-off is given here; in the data, active means inhibition above about 50%; inactive means the rest.

This test is described as follows: antileishmanial activity against promastigotes – primary screen (AID 1063).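 Further: promastigotes grown with compound for 44 hours at 28 °C.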 The settings on record: Leishmania major promastigotes, resazurin fluorescence viability; at 10 µM; active compounds read high.
As to `CCc1cccc2c(=O)c(C(=O)NCCCOC)c[nH]c12`, the inhibition – broadly, the drop in the measured response relative to a control, in per cent – was -1.23%.

For the compound `Cn1c(=N)n(CC(O)c2cccs2)c2ccccc21` (stereo unspecified), the inhibition is 1.42%. For `CCOC(=O)c1cnc(-n2nc(C)cc2C)nc1Nc1cccc(C(C)=O)c1`, the inhibition was 4.22%. The result for `O=C(CNC(=O)c1cc2c(s1)CCC2)Nc1ccccc1Br` reads -6.67%. The value for `O=C(NCCCN1CCOCC1)c1ccc(N2CCCC2)c([N+](=O)[O-])c1` was -1.2%. The value for `CN(C)c1nc(-c2cccnc2)nc(-c2ccc(Cl)cc2)c1C#N` was 8.3%. As for `O=C1CS(=O)CN1c1ccc(Oc2ccccc2)cc1` (stereo unspecified), the inhibition was -2.75%. The result for `CN1CCN(CCC(=O)N/N=C/C=C2\N(C)c3ccccc3C2(C)C)CC1` reads 4.61%; that for `CC1=C(C(=O)Nc2cc(C)ccn2)C(c2cnn(C)c2)C2=C(CC(c3ccccc3)CC2=O)N1` (stereo unspecified), 1%. On to `CCOCCCNC(=O)C(NC(=O)Cc1c[nH]c2ccccc12)c1ccc(OC)cc1` (stereo unspecified), for which the inhibition was -7.71%. The result for `CCOC(=O)Cc1csc(SCc2cc(=O)oc3cc(O)ccc23)n1` reads -10.2%; that for `O=C(N/N=C/c1ccc([N+](=O)[O-])o1)c1cccc(S(=O)(=O)N2CCOCC2)c1`, 99.2% (active); that for `Cc1cc(N/N=C/c2ccccc2F)c2ccccc2n1`, 12.3%. As to `Cc1c(NC(=O)C(C)OC(=O)c2cc3c4ccccc4n(C)c3s2)c(=O)n(-c2ccccc2)n1C` (stereo unspecified), the inhibition is 88.6% (active). The value for `COc1cc(C(=O)Nc2cc(C(F)(F)F)ccc2-n2cncn2)cc(OC)c1OC` was 15.4%. On to `Cc1ccc(NC(=O)CN2CCCCC2)c2c1CC(C)(C)O2`, for which the inhibition is 3.82%. The value for `COc1ccc(S(=O)(=O)N2CCOCC2)cc1NC(=O)CSc1ncnc2ccccc12` was 23%; that for `O=C(/C=C/c1c(F)cccc1Cl)Nc1nn[nH]n1` was -6.22%. Turning to `CCOc1cnc(-c2c(-c3ccccc3Cl)noc2C)o1`, the inhibition is -0.43%. The value for `CSc1ccc(/C=N\NC(=O)CC(=O)NC(C)C)cc1` was 3.48%; that for `O=c1cc(CN2CCN(c3cccc(Cl)c3)CC2)c2cc3c(cc2o1)CCCC3` was 5.66%; that for `O=C1/C(=C\c2ccccc2Cl)SC(=S)N1CCC(=O)N1CCCc2ccccc21` was 97.9% (active).

For the compound `CCN(CC(=O)Nc1ccc(Cl)c(S(=O)(=O)N(C)C)c1)Cc1nc2ccccc2c(=O)[nH]1`, the inhibition is -6.29%. The value for `CN(C)CCNC(=O)/C(=C/c1cccc([N+](=O)[O-])c1)NC(=O)c1ccccc1` was 68.3% (active). The result for `NC(=O)COC(=O)c1sc2cc(F)ccc2c1Cl` reads -4.95%; that for `C=CCNc1scc(-c2ccccc2)[n+]1CC=C`, 9.84%; that for `N/C(=N\OC(=O)c1ccc2c(c1)OCO2)c1ccc(Br)cc1`, 1.57%. The value for `Cc1ccc(NC(=O)c2ccc(Oc3ncccn3)cc2)cc1` was 7.15%. For the compound `O=C1CCC(=O)N1c1ccc(NCCc2ccccc2F)c([N+](=O)[O-])c1`, the inhibition is -3.12%.

Take `O=C(CCN1C(=O)c2ccncc2C1=O)Nc1cc(F)ccc1F`: the inhibition was -6.67%. The result for `O=C(CCC(=O)N1CCCC1)Nc1ccc([N+](=O)[O-])cc1` reads -1.46%; that for `O=C(CN1CCN(C(=O)c2cccc(F)c2)CC1)Nc1ccccc1F`, -5.19%; that for `Cc1cccc(NC(=O)c2sc(-c3ccccc3)nc2-c2ccc([N+](=O)[O-])cc2)c1`, 99.5% (active). The value for `COCCC(=O)Nc1ccc2c(c1)CN(C(=O)CCOC)CC2` was -5.46%; that for `O=[N+]([O-])c1ccccc1N/N=C1\CCc2ccccc21` was -1.95%; that for `O=C(c1cn(-c2ccccc2)nc1-c1cccnc1)N1CCCCC1` was -1.11%.

As to `O=C(Nc1cccc2ncccc12)C(Cl)(Cl)Cl`, the inhibition is -0.02%. The value for `CC(=O)Nc1cccc(-c2nc3ccccc3s2)c1C` was 17.8%. As to `COc1ccc(CCNC(=O)c2cc3sccc3n2C)cc1OC`, the inhibition was 7.15%. The result for `Cc1ccc(S(=O)(=O)N2CCN(Cc3cccc(C)c3O)CC2)cc1` reads -1.84%; that for `Cc1ccc(NC(=O)c2cc([N+](=O)[O-])ccc2Cl)c(O)c1`, 15.1%. In the case of `NC(=O)c1ccc(N2CCOCC2)nc1`, the inhibition is 2.59%.

With `Cc1ccc(S(=O)(=O)NC(C(=O)N2CCOCCOCCOCCOCC2)c2ccccc2)cc1` (stereo unspecified), the inhibition was -7.01%. Take `Cc1cccc(C(=O)Nc2nnc(Cc3c[nH]c4ccccc34)s2)c1`: the inhibition was 19.2%. The value for `COc1ccc(CCNC(=O)CSc2nnc3ccc(-c4ccncc4)nn23)cc1` was -2.23%; that for `COc1ccc(-c2nn(-c3ccccc3)cc2CN2CCCO2)c(F)c1` was 13%. The result for `O=C(O)CCc1nc2cc(Cl)ccc2n(Cc2ccccc2)c1=O` reads -0.11%; that for `CCNC(=O)NNC(=O)C1CC(c2cccs2)=NO1` (stereo unspecified), -8.39%. Consider `O=[N+]([O-])c1ccc(N2CCN(S(=O)(=O)c3ccc4ccccc4c3)CC2)cc1NCc1ccco1`, for which the inhibition was -0.79%. Take `O=C(CSc1ccc(-c2ccc(F)cc2)nn1)Nc1ccc2c(c1)OCCO2`: the inhibition was -7%. The result for `COc1ccc(CN(Cc2ccco2)S(=O)(=O)c2ccc(S(=O)(=O)N3CCCC3)cc2)cc1` reads -4.09%; that for `COc1ccccc1CN(C)c1nnnn1-c1ccccc1`, 6.46%. In the case of `COc1ccc(NS(=O)(=O)c2cc(NC(=O)/C=C/c3cc(OC)c(OC)c(OC)c3)ccc2N2CCCCC2)cc1`, the inhibition is 61.7% (active). As for `O=C(CCCN1C(=O)/C(=C\c2ccco2)SC1=S)Nc1cccc2ccccc12`, the inhibition is 30.1%. `Fc1ccccc1N=C1Nc2cccc3cccc1c23`: the inhibition was 8.76%. The result for `CC(=O)c1cc(C#N)c(N2CC(C)OC(C)C2)nc1C` (stereo unspecified) reads -0.03%; that for `COc1ccc(CCN(C(=O)COc2ccccc2)c2nc(-c3ccccc3)cs2)cc1OC`, 52.1% (active). In the case of `Cc1nc(N2CCOCC2)c2c(C)c(C(=O)Nc3ccc(C(F)(F)F)cc3)sc2n1`, the inhibition is 58.7% (active).

For `Cc1nnsc1C(=O)Nc1cccc(Cl)c1C`, the inhibition was -7.14%.

On to `CNC(=O)c1ccsc1NC(=O)c1ccc(S(=O)(=O)N2CCc3ccccc32)cc1`, for which the inhibition was 89.2% (active). Turning to `CC(C)CNC(=O)COC(=O)/C=C/c1ccccc1[N+](=O)[O-]`, the inhibition is 4.47%. The result for `COc1ccccc1NC(=O)CSc1nc2sc(C)c(C)c2c(=O)n1Cc1ccco1` reads 7.51%; that for `CC1=C/C(=N\OS(=O)(=O)c2ccccc2)C=CC1=O`, 100% (active). On to `Cc1c(CCOC(=O)CC23CC4CC(CC(C)(C4)C2)C3)sc[n+]1Cc1ccc([N+](=O)[O-])cc1`, for which the inhibition is 87.9% (active). In the case of `CCC1CCCCN1C(=O)CSc1nc2c(c(=O)n(C)c(=O)n2C)n1C` (stereo unspecified), the inhibition was -6.11%. In the case of `Cn1c(=NC(=O)c2ccc3c(c2)OCCO3)sc2cc(S(C)(=O)=O)ccc21`, the inhibition was -9.12%. The value for `CC1CC(C)CN(S(=O)(=O)c2ccc(C(=O)NN3CCOCC3)cc2)C1` (stereo unspecified) was 6.29%; that for `CCCCC(C(=O)OCC(=O)c1ccc(OC)cc1)N1C(=O)c2ccccc2C1=O` (stereo unspecified) was -3.44%; that for `Cc1ccc(OCCCC(=O)N2CCOCC2)c(C)c1` was -2.9%. The value for `CCCN(CCC)CCCNC(=O)CNC(=O)c1nn(-c2ccc(OC)cc2)c(=O)c2ccccc12` was 1.38%; that for `O=C(NCCCN1CCOCC1)c1cnn2c(-c3ccccc3)cc(-c3ccccc3)nc12` was 19%; that for `CCC(c1nnnn1Cc1ccco1)N(CCc1ccccc1)Cc1cc2cccc(C)c2[nH]c1=O` (stereo unspecified) was 39.7%. On to `O=S(=O)(c1ccccc1)c1nc(-c2ccccc2F)oc1NCc1cccnc1`, for which the inhibition was 0.99%. The value for `CCOC(=O)c1sc(NC(=O)C(CC)Sc2nccn2C)nc1C` (stereo unspecified) was 9.41%; that for `N=c1c2c(-c3ccccc3)c(-c3ccccc3)n(Cc3ccccc3)c2ncn1CCCO` was 100% (active). For `COC(=O)c1onc(-c2c(OC)cc(OC)cc2OC)c1C(=O)OC`, the inhibition was -8.2%. The value for `COC(=O)Cc1csc(/N=C/c2c(O)n(-c3cccc(C(F)(F)F)c3)c(=O)c3ccccc23)n1` was -6.16%; that for `O=C(CN1CCN(C2CCCCC2)CC1)Nc1ccccc1N1CCCCC1` was 10.2%. The result for `COc1ccc(S(=O)(=O)N2CCN(C(=O)c3cc(C)oc3C)CC2)cc1` reads 8.89%; that for `CCN(CC)CCNC(=O)c1ccc(NC(=O)c2c(F)cccc2Cl)cc1`, 7.35%; that for `Cc1cc([N+](=O)[O-])nn1CC(=O)Nc1ccc(Cc2ccncc2)cc1`, -0.44%.

With `N#CC1=C(N)Oc2[nH]c(=S)[nH]c(=O)c2C12C(=O)Nc1ccccc12` (stereo unspecified), the inhibition was -9.87%. The result for `COc1ccc(/C=C(/NC(=O)c2ccc(C)cc2)c2nc3ccccc3[nH]2)cc1OC` reads 16.1%; that for `CC(=O)C1=C(C)NC(C)=C(C(C)=O)C1c1cn(-c2ccccc2)nc1-c1cccs1`, 79.7% (active).

As to `COc1cccc(-c2cc(C(=O)N/N=C/c3ccc(OC)c(COC(C)=O)c3)c3ccccc3n2)c1`, the inhibition was 10.4%. The result for `COc1cc2[nH]c(=O)n(CCC(=O)NC3CCN(Cc4ccccc4)CC3)c(=O)c2cc1OC` reads -1.95%.

`COc1ccc(O)c(C(=O)c2cnc3onc(C(C)C)c3c2)c1`: the inhibition was -0.73%. The result for `Cc1ccc(OCC(=O)Nc2ccccc2Sc2ccc(Cl)cc2)c([N+](=O)[O-])n1` reads 7.6%; that for `CCN(CC)S(=O)(=O)c1ccc(N2CCCC2)c(NS(=O)(=O)c2cccs2)c1`, -1.33%. Turning to `Cc1ccc(N(Cc2cc3ccccc3[nH]c2=O)C(=O)c2cccs2)cc1`, the inhibition is 75.4% (active). For the compound `Cn1c(SCC(=O)OC2CCCCC2)nnc1-c1ccc(S(=O)(=O)N2CCCC2)cc1`, the inhibition is -0.74%. Consider `CC(=O)NC1C(Oc2ccc(C)cc2)OC2COC(c3ccco3)OC2C1O` (stereo unspecified), for which the inhibition is 54.2% (active). With `COc1ccc2occ(C(=O)c3ccc(N=C(C)N(C)C)cc3)c2c1`, the inhibition is 100% (active). The value for `CCc1ccc(CNC(=O)C2CCCN(c3nc4ccccc4o3)C2)cc1` (stereo unspecified) was 0.6%. `COC(=O)c1cc2n(n1)CCCNC2=O`: the inhibition was -4.96%. Consider `CN1/C(=C\C=C2\N=C(c3ccc(F)cc3)OC2=O)C(C)(C)c2ccccc21`, for which the inhibition is 63.4% (active).
